Screens (PubChem BioAssay)
An excerpt weighted towards active compounds, which were near 1.6% of everything screened.
S1P2 agonist: activates the human S1P2 receptor. S1P2-expressing cell line, agonist reporter read-out. activation, % at 4.5 µM. 97,000 tested, 0.46% active; in the data active = activation above about 16%;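 also: 0% = vehicle low control and 100% = maximal reference agonist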
Target sequence (O95136 whole entry, looked up): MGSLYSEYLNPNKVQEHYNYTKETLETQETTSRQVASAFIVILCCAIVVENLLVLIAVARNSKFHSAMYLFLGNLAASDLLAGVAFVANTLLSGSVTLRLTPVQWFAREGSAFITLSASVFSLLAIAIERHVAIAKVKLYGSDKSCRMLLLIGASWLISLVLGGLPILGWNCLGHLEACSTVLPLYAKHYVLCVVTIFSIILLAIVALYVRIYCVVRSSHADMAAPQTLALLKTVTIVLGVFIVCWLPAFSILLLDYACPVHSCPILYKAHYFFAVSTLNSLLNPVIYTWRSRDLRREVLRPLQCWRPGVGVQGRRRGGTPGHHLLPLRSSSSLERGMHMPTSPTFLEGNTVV
VCAM1 TNFa inh: reduces TNF alpha induced VCAM1 expression in HUVEC. HUVEC TNFa-induced VCAM-1 immunofluorescence, high-content imaging. inhibition, % at 2 µM. 95,000 tested, 0.48% active;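 active = inhibition above the batch mean plus 3 SD, with images confirmed as a hit by eye, cut at about 37% in these data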;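 also: 0% = TNF-stimulated DMSO wells and 100% = unstimulated control wells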
S1P2 antag: S1P2 (human) receptor antagonism. O95136. cell-based S1P2 antagonist assay, inhibition at 5 uM. inhibition, % at 5 µM. 97,000 tested, 0.21% active. AID 736; in the data active = inhibition above about 45%;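 also: CRE beta-lactamase reporter cells expressing human S1P2 stimulated with S1P; 0% = agonist at EC80 alone and 100% = agonist plus reference antagonist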
TNFa cytotox: toxic to HUVEC cells under TNF alpha stimulation; 93,000 tested, 0.17% active; HUVEC TNFalpha-stimulated, Hoechst cell count, imaging; cell count reduction, % at 2 µM;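 active = cell count reduction exceeding the screen mean by over 5 SD, scaled to untreated wells per plate, cut at about 78% in these data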;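 also: cells counted after 24 h of TNF alpha exposure following the 1 h pretreatment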
F-actin modifier: cytoskeleton assembly modification. HUVEC TNFa F-actin phalloidin imaging, high content. inhibition, % at 2 µM. 91,000 tested, 0.18% active. AID 836;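 active = inhibition above the batch mean plus 3 SD and confirmed as a hit by visual image inspection, cut at about 30% in these data, passing the limit was not always enough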
E-sel TNF inh: blocks E-selectin expression induced by TNF alpha. HUVEC TNFa-induced E-selectin immunofluorescence, high content. inhibition, % at 2 µM. 120,000 tested, 0.71% active. AID 1246;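 active = inhibition above the batch mean plus 3 SD, and confirmed as a hit on visual image review, cut at about 43% in these data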;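 also: 0% = TNF-stimulated DMSO wells and 100% = unstimulated control wells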
An asterisk follows results filed as active.

For Cc1[nH]nc2c1C(=O)CC(C)(C)C2 the results were S1P2 agonist -8.1, VCAM1 TNFa inh 18.4, S1P2 antag -0.6, TNFa cytotox -7.1, F-actin modifier -9.4 and E-sel TNF inh 7.2.
`CC(C)OC(=O)c1nnn(-c2nonc2N)c1CSc1ccccn1` gave S1P2 agonist 0.3, VCAM1 TNFa inh 0.4, S1P2 antag -4.8, TNFa cytotox -22.2, F-actin modifier 1.8 and E-sel TNF inh -2.6.
Screening O=C(O)CCc1ccc(-c2ccc(Br)cc2)o1 returned S1P2 agonist -10.1, VCAM1 TNFa inh 11.5, S1P2 antag -12.9, TNFa cytotox -4.1 and F-actin modifier -21.6.
For O=C(Cn1nnc(-c2ccc(Cl)cc2)n1)NC1CCN(Cc2ccccc2)CC1 the results were S1P2 agonist -1.0, VCAM1 TNFa inh -16.1, S1P2 antag -3.2, TNFa cytotox -18.5, F-actin modifier 21.1 and E-sel TNF inh 99.9*.
CCOC(=O)c1nnc(-c2ccc(C)cc2)nc1Oc1ccccc1Cl was read as S1P2 agonist -2.2, VCAM1 TNFa inh 3.0, S1P2 antag 0.3, TNFa cytotox -15.7, F-actin modifier 10.3 and E-sel TNF inh 27.8.
Screening COc1ccc(Cn2c(N)c(C#N)c3nc4ccccc4nc32)cc1 returned S1P2 agonist 31.2*, VCAM1 TNFa inh -6.1, S1P2 antag -61.6, TNFa cytotox -5.2 and F-actin modifier -0.2.
Screening Cc1nc(SCC(N)=O)c([N+](=O)[O-])[nH]1 returned E-sel TNF inh 62.8*.
O=C(/C=C/Nc1cccc(C(F)(F)F)c1)c1ccco1 was read as E-sel TNF inh -29.8.
For O=C(Nc1ccccc1)N(CCc1ccncc1)C1CCCCC1 the results were S1P2 agonist -4.5, VCAM1 TNFa inh 1.5, S1P2 antag 18.8, TNFa cytotox -13.2, F-actin modifier 7.9 and E-sel TNF inh 97.7*.
`CCOC(=O)c1nnc(-c2ccc(C)cc2)nc1Oc1ccc(Cl)cc1Cl` gave S1P2 agonist -5.2, VCAM1 TNFa inh 8.8, S1P2 antag 11.1, TNFa cytotox 15.9, F-actin modifier 10.9 and E-sel TNF inh 62.7*.
`O=C(NCC1(c2ccccc2)CCCC1)C(=O)N1CCOCC1` gave S1P2 agonist 75.0*, VCAM1 TNFa inh 1.0, S1P2 antag -13.7, TNFa cytotox -14.6, F-actin modifier -18.1 and E-sel TNF inh -7.3.
O=C1CCCCCN1C(=O)c1cccc(C(=O)N2CCCCCC2=O)c1 was read as S1P2 agonist -11.5, VCAM1 TNFa inh 13.1, S1P2 antag 10.2, TNFa cytotox 11.2 and F-actin modifier -8.7.
CCOc1ccc(NC(=O)/C=C/c2ccc(OC)cc2)c([N+](=O)[O-])c1 was read as E-sel TNF inh 60.9*.
For CCOC(=O)c1ccccc1NC(=O)CSc1nc2ccccc2n1CC(=O)N1CCCC1 the results were S1P2 agonist 31.7*, VCAM1 TNFa inh -4.9, S1P2 antag -61.3, TNFa cytotox 14.1, F-actin modifier -40.1 and E-sel TNF inh 13.4.
`COc1ccc(CNC(=O)CCc2nc3cc(S(=O)(=O)N(C)C)ccc3n2C)cc1OC` gave E-sel TNF inh -13.8.
COc1ccccc1N(Cc1ccccc1)S(=O)(=O)c1cccc(C(=O)Nc2ccc(C(C)=O)cc2)c1 was read as E-sel TNF inh 65.3*.
`CCOc1cccc(C(=O)Nc2nc(-c3ccc(S(=O)(=O)N4CCOCC4)cc3)cs2)c1` gave S1P2 agonist -3.9, VCAM1 TNFa inh -21.9, S1P2 antag 16.2, TNFa cytotox -4.8, F-actin modifier -17.3 and E-sel TNF inh 0.3.
CN(C)c1ccc(N2CC(C)(C)C2=O)cc1 was read as E-sel TNF inh -11.8.
For CCCNC(=O)c1ccccc1NC(=O)c1ccccc1N(C)S(=O)(=O)c1ccc(C)cc1 the results were S1P2 agonist -3.8 and S1P2 antag 2.3.
`O=c1cc(-c2ccccc2)c2ccccc2[nH]1` gave S1P2 agonist -4.0, VCAM1 TNFa inh 9.6, S1P2 antag 8.9, TNFa cytotox -17.1, F-actin modifier -30.3 and E-sel TNF inh 65.0*.
Screening Nc1ccccc1N=Cc1ccc(-c2cccc(Cl)c2)o1 returned E-sel TNF inh -15.1.
O=C(c1ccccc1)N(Cc1ccc2c(c1)OCO2)Cc1nc2ccccc2c(=O)[nH]1 was read as S1P2 agonist -4.7, VCAM1 TNFa inh 4.9, S1P2 antag 11.6, TNFa cytotox -10.1, F-actin modifier 40.1 and E-sel TNF inh -7.9.
For O=C(COC(=O)CCCN1C(=O)c2cccc3cccc(c23)C1=O)Nc1cccc(C(F)(F)F)c1 the results were E-sel TNF inh -21.3.
CCOc1ccc(NC(=S)NC(=O)/C=C/c2ccc(C)cc2)c([N+](=O)[O-])c1 was read as S1P2 agonist -0.7, VCAM1 TNFa inh 5.8, S1P2 antag -21.1, TNFa cytotox 13.4, F-actin modifier 11.9 and E-sel TNF inh -4.0.
`Cn1c(NC(=O)C2c3ccccc3Oc3ccccc32)cc(=O)n(C)c1=O` gave S1P2 agonist -0.4, VCAM1 TNFa inh 93.6*, S1P2 antag -7.3, TNFa cytotox 64.7, F-actin modifier -34.0 and E-sel TNF inh 17.1.
Cc1cc(NC(=S)NC(=O)C2CC2)ccc1Br was read as E-sel TNF inh -59.4.
For CCN1CCCC1CNC1=NCCCCC1 (stereo unspecified) the results were S1P2 agonist -2.8, VCAM1 TNFa inh 4.2, S1P2 antag 9.2, TNFa cytotox -8.4, F-actin modifier 13.8 and E-sel TNF inh 71.0*.
Screening CCc1nc2ccc(C)cc2c(C(=O)NC2CCCCC2C)c1C (stereo unspecified) returned S1P2 agonist -1.5, VCAM1 TNFa inh -17.5, S1P2 antag 16.3, TNFa cytotox -0.9, F-actin modifier -7.7 and E-sel TNF inh -16.8.
`CCCCCCc1nc2ccccc2c(=O)n1NC(=O)c1c(O)c2cccc3c2n(c1=O)CC3` gave S1P2 agonist -1.2, VCAM1 TNFa inh -17.9, S1P2 antag 8.7, TNFa cytotox -29.8, F-actin modifier -5.0 and E-sel TNF inh 8.8.
Cc1cccnc1N(C(=O)Nc1ccccc1)C1=NCC(C)(C)S1 was read as S1P2 agonist -4.2, VCAM1 TNFa inh 42.1*, S1P2 antag 8.5, TNFa cytotox 57.2, F-actin modifier 7.7 and E-sel TNF inh -4.9.
For CC(C)c1ccc(NC(=O)N(CCc2nc3ccccc3[nH]2)C2CCCC2)cc1 the results were S1P2 agonist -4.9, VCAM1 TNFa inh -9.5, S1P2 antag 34.8, TNFa cytotox -9.5, F-actin modifier 28.0 and E-sel TNF inh -6.9.
Nc1c(C(=O)NCc2ccc(Cl)cc2)sc2nc3c(c(C(F)(F)F)c12)CCC3 was read as S1P2 agonist -4.9, VCAM1 TNFa inh -6.3, S1P2 antag -4.8, TNFa cytotox 14.5, F-actin modifier -34.8 and E-sel TNF inh 64.9*.
`COc1ccc(OC)c(NC(=O)CC2SC(=NCc3ccccc3)NC2=O)c1` (stereo unspecified) gave E-sel TNF inh -33.5.
For Cc1ccc(-c2nn(-c3ccccc3)cc2/C=N/NC(=O)c2ccc(Br)o2)cc1 the results were S1P2 agonist -8.1, VCAM1 TNFa inh -5.4, S1P2 antag 100.5*, TNFa cytotox -3.3, F-actin modifier -30.4 and E-sel TNF inh -7.8.
